Results taken from PubChem BioAssay AID1159580 (chemical genetic matrix, 2015).
Out of some 5,500 compounds screened, about 2,000 (36%) were called active. About 18% were inconclusive and are not listed. Rule as the data show it: active = normalized growth mostly below about 0.91 (no sharp cut-off); inconclusive = no clear call, values can overlap the other calls; inactive = mostly above about 0.92. The list shows a part of the results.

Assay: chemical genetic growth profiling, strain panel (AID 1159580);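 also: tested at 20 µM; growth read once vehicle control cultures reached saturation at 30 °C; 1 = growth at the plate median or of vehicle wells; lower values mean less growth of the strain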
Conditions: growth OD
[1] = S. cerevisiae deletion strains, locus YDL101C, strain DUN1, active compounds read low
[2] = S. cerevisiae deletion strains, locus YHR030C, strain SLT2, active compounds read low

Measured: normalized growth

Cc1onc(-c2c(F)cccc2Cl)c1C(=O)c1ccc(F)cc1
inactive: S. cerevisiae deletion strains, locus YAL013W, strain DEP1, active compounds read low 0.939 | S. cerevisiae deletion strains, locus YBR229C, strain ROT2, active compounds read low 0.98 | [1] 0.991 | S. cerevisiae deletion strains, locus YDR150W, strain NUM1, active compounds read low 0.963 | S. cerevisiae deletion strains, locus YEL061C, strain CIN8, active compounds read low 0.979 | S. cerevisiae deletion strains, locus YGR078C, strain PAC10, active compounds read low 0.973 | S. cerevisiae deletion strains, locus YGR229C, strain SMI1, active compounds read low 0.969 | [2] 0.696 | S. cerevisiae deletion strains, locus YHR087W, strain rtc3, active compounds read low 0.959 | S. cerevisiae deletion strains, locus YJL187C, strain SWE1, active compounds read low 0.975 | S. cerevisiae deletion strains, locus YJR043C, strain POL32, active compounds read low 0.956 | S. cerevisiae deletion strains, locus YJR075W, strain HOC1, active compounds read low 0.937 | S. cerevisiae deletion strains, locus YKL190W, strain CNB1, active compounds read low 0.974 | S. cerevisiae deletion strains, locus YLR039C, strain RIC1, active compounds read low 0.807 | S. cerevisiae deletion strains, locus YLR058C, strain SHM2 (second series), active compounds read low 0.987 | S. cerevisiae deletion strains, locus YLR085C, strain ARP6, active compounds read low 0.8 | S. cerevisiae deletion strains, locus YML094W, strain GIM5, active compounds read low 0.972 | S. cerevisiae deletion strains, locus YMR219W, strain ESC1, active compounds read low 0.996 | S. cerevisiae deletion strains, locus YMR263W, strain SAP30, active compounds read low 0.978 | S. cerevisiae deletion strains, locus YMR307W, strain GAS1, active compounds read low 0.708 | S. cerevisiae deletion strains, locus YNL153C, strain GIM3, active compounds read low 0.973 | S. cerevisiae deletion strains, locus YNL298W, strain CLA4 (second series), active compounds read low 0.93 | S. cerevisiae deletion strains, locus YNL322C, strain KRE1, active compounds read low 0.97 | S. cerevisiae deletion strains, locus YNR030W, strain Alg12, active compounds read low 0.949 | S. cerevisiae deletion strains, locus YPL055C, strain LGE1, active compounds read low 0.929 | S. cerevisiae deletion strains, locus YPL241C, strain CIN2, active compounds read low 0.964 | S. cerevisiae deletion strains, locus YPR135W, strain CTF4, active compounds read low 0.817 | S. cerevisiae strains, strain wild type, active compounds read low 0.959
active: S. cerevisiae deletion strains, locus YLR262C, strain YPT6, active compounds read low 0.787

Cc1onc(-c2c(Cl)cccc2Cl)c1C(=O)NC(C)(C)CC(C)(C)C
inactive: S. cerevisiae deletion strains, locus YAR019C, strain CDC15, active compounds read low 0.998 | S. cerevisiae deletion strains, locus YBL105C, strain PKC1, active compounds read low 0.99 | S. cerevisiae deletion strains, locus YBR135W, strain CKS1, active compounds read low 0.991 | S. cerevisiae deletion strains, locus YBR136W, strain MEC1, active compounds read low 0.989 | S. cerevisiae deletion strains, locus YBR160W, strain CDC28, active compounds read low 0.997 | S. cerevisiae deletion strains, locus YDL017W, strain CDC7, active compounds read low 0.997 | S. cerevisiae deletion strains, locus YDL028C, strain MPS1, active compounds read low 0.976 | [1] 0.994 | S. cerevisiae deletion strains, locus YDL108W, strain KIN28, active compounds read low 0.983 | S. cerevisiae deletion strains, locus YDL132W, strain cdc53, active compounds read low 0.992 | S. cerevisiae deletion strains, locus YDL214C, strain PRR2, active compounds read low 0.945 | S. cerevisiae deletion strains, locus YDR052C, strain DBF4, active compounds read low 0.991 | S. cerevisiae deletion strains, locus YDR054C, strain cdc34, active compounds read low 0.995 | S. cerevisiae deletion strains, locus YDR226W, strain ADK1, active compounds read low 0.999 | S. cerevisiae deletion strains, locus YDR477W, strain SNF1, active compounds read low 0.977 | S. cerevisiae deletion strains, locus YER123W, strain YCK3, active compounds read low 0.919 | S. cerevisiae deletion strains, locus YER133W, strain GLC7, active compounds read low 0.97 | S. cerevisiae deletion strains, locus YFL009W, strain cdc4, active compounds read low 0.995 | S. cerevisiae deletion strains, locus YFL029C, strain CAK1, active compounds read low 0.998 | S. cerevisiae deletion strains, locus YFR003C, strain YPI1, active compounds read low 0.992 | S. cerevisiae deletion strains, locus YFR019W, strain FAB1, active compounds read low 0.972 | S. cerevisiae deletion strains, locus YFR028C, strain CDC14, active compounds read low 0.995 | S. cerevisiae deletion strains, locus YGR040W, strain KSS1, active compounds read low 0.956 | S. cerevisiae deletion strains, locus YGR052W, strain FMP48, active compounds read low 1.04 | S. cerevisiae deletion strains, locus YGR092W, strain DBF2, active compounds read low 0.969 | [2] 1.12 | S. cerevisiae deletion strains, locus YHR079C, strain IRE1, active compounds read low 1.05 | S. cerevisiae deletion strains, locus YHR082C, strain KSP1, active compounds read low 1.08 | S. cerevisiae deletion strains, locus YHR205W, strain SCH9, active compounds read low 0.955 | S. cerevisiae deletion strains, locus YIL147C, strain SLN1, active compounds read low 0.99 | S. cerevisiae deletion strains, locus YJL095W, strain BCK1, active compounds read low 1.07 | S. cerevisiae deletion strains, locus YJL128C, strain PBS2, active compounds read low 0.945 | S. cerevisiae deletion strains, locus YJL157C, strain FAR1, active compounds read low 0.953 | S. cerevisiae deletion strains, locus YJR016C, strain ILV3, active compounds read low 0.992 | S. cerevisiae deletion strains, locus YJR066W, strain TOR1 (second series), active compounds read low 0.951 | S. cerevisiae deletion strains, locus YJR066W, strain TOR1, active compounds read low 1.09 | S. cerevisiae deletion strains, locus YKL048C, strain ELM1, active compounds read low 0.982 | S. cerevisiae deletion strains, locus YKL067W, strain YNK1, active compounds read low 0.961 | S. cerevisiae deletion strains, locus YKL101W, strain HSL1, active compounds read low 0.953 | S. cerevisiae deletion strains, locus YKL193C, strain SDS22, active compounds read low 0.996 | S. cerevisiae deletion strains, locus YKL203C, strain TOR2, active compounds read low 1.04 | S. cerevisiae deletion strains, locus YLR113W, strain HOG1, active compounds read low 0.962 | S. cerevisiae deletion strains, locus YLR133W, strain CKI1, active compounds read low 0.965 | S. cerevisiae deletion strains, locus YLR403W, strain SFP1, active compounds read low 0.927 | S. cerevisiae deletion strains, locus YML070W, strain DAK1, active compounds read low 0.932 | S. cerevisiae deletion strains, locus YMR001C, strain CDC5, active compounds read low 0.998 | S. cerevisiae deletion strains, locus YMR205C, strain PFK2 (second series), active compounds read low 0.966 | S. cerevisiae deletion strains, locus YMR277W, strain FCP1, active compounds read low 0.998 | S. cerevisiae deletion strains, locus YNL006W, strain LST8, active compounds read low 0.988 | S. cerevisiae deletion strains, locus YNL020C, strain ARK1, active compounds read low 0.971 | S. cerevisiae deletion strains, locus YNL161W, strain CBK1, active compounds read low 0.995 | S. cerevisiae deletion strains, locus YNL183C, strain NPR1, active compounds read low 1.03 | S. cerevisiae deletion strains, locus YNL207W, strain RIO2, active compounds read low 0.991 | S. cerevisiae deletion strains, locus YNL222W, strain SSU72, active compounds read low 0.989 | S. cerevisiae deletion strains, locus YNL307C, strain MCK1 (second series), active compounds read low 1 | S. cerevisiae deletion strains, locus YOL078W, strain AVO1, active compounds read low 0.992 | S. cerevisiae deletion strains, locus YOL136C, strain PFK27, active compounds read low 0.95 | S. cerevisiae deletion strains, locus YOR061W, strain CKA2, active compounds read low 0.959 | S. cerevisiae deletion strains, locus YOR119C, strain RIO1, active compounds read low 0.992 | S. cerevisiae deletion strains, locus YOR231W, strain MKK1, active compounds read low 1.02 | S. cerevisiae deletion strains, locus YOR329C, strain SCD5, active compounds read low 0.994 | S. cerevisiae deletion strains, locus YPL031C, strain PHO85, active compounds read low 0.979 | S. cerevisiae deletion strains, locus YPL153C, strain RAD53, active compounds read low 0.964 | S. cerevisiae deletion strains, locus YPL204W, strain HRR25, active compounds read low 0.977 | S. cerevisiae deletion strains, locus YPL209C, strain IPL1, active compounds read low 0.993 | S. cerevisiae deletion strains, locus YPL256C, strain CLN2, active compounds read low 1.08 | S. cerevisiae deletion strains, locus YPR025C, strain CCL1, active compounds read low 0.992 | S. cerevisiae deletion strains, locus YPR106W, strain ISR1, active compounds read low 0.993 | S. cerevisiae deletion strains, locus YPR111W, strain DBF20, active compounds read low 0.989 | S. cerevisiae deletion strains, strain NNK1, active compounds read low 0.99 | S. cerevisiae deletion strains, strain TSCII, active compounds read low 0.995
